# Most compounds without a hit are left out; they make up all but 6.2% or so of the library.
# KB-3-1 tox: qHTS assay for MDR1-selective chemotherapeutics: Primary screen using the parental adenocarcinoma cell KB-3-1; 400,000 compounds, 1.4% hits; AID 1347075, 2019; Potency, µM (titrated, usually from 46.1 µM), actives largely listed as cytotoxic; KB-3-1 viability, CellTiter-Glo ATP luminescence, 72 h; note: % is set by controls: 0 for no effect and ±100 for the full control effect; nearly all actives have a fitted effect of over 60% in size
#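 Parental KB-3-1 adenocarcinoma cells in phenol-red-free DMEM with 10% FBS were pin-treated with compounds at several concentrations, incubated 72 h at 37 °C, and viability read by CellTiter-Glo luminescence; concentration-effect curves were fitted after normalization.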
# HT1080-NT tox: qHTS for induction of synthetic lethality in tumor cells producing 2HG: qHTS for the HT-1080-NT fibrosarcoma cell line. HT-1080-NT fibrosarcoma viability, CellTiter-Glo ATP luminescence, 48 h. 360,000 compounds, 1.6% hits. Potency, µM (top dose mostly 46.1 µM), without a hit: at the highest dose activity, negative = less viability, actives largely listed as cytotoxic. AID 686970, 2013;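 note: NT is the 2HG producing partner of a matched IDH1 knockdown line; 0% = DMSO-treated cells and -100% = media-only wells without cells; nearly all actives have a fitted effect of over 55% in size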
#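 HT-1080-NT; 750 cells/well; 5% FBS RPMI; 48 h compound, 37 degrees C; CellTiter-Glo luminescence; curve fitting and curve-class assignment.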
# KB-V1 cytotox: qHTS assay for MDR1-selective chemotherapeutics: Primary screen using the drug-selected MDR subline cells KB-V1. KB-V1 MDR cells viability, CellTiter-Glo, 72 h. Potency, µM (titrated, usually from 46.1 µM), usual class: cytotoxic. 400,000 compounds, 3.4% hits; note: % is set by controls: 0 for no effect and ±100 for the full control effect; nearly all actives have a fitted effect of over 60% in size
#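 KB-V1 MDR subline cells in DMEM (phenol-red free, 10% FBS) exposed to compounds in qHTS concentration series for 72 h at 37 degrees C. Viability read by CellTiter-Glo luminescence; concentration-effect curves fitted after normalization and correction.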
# S2 tox: Viability Counterscreen for Primary qHTS for Inhibitors of ATXN expression | Potency, µM (titrated, usually from 56.7 µM), actives largely listed as cytotoxic | 400,000 compounds, 0.49% hits | AID 651635, 2014 | S2 cells (HEK-293 line with an ATXN2-luciferase reporter) viability, CellTiter-Fluor protease fluorescence, 24 h; note: nearly all actives have a fitted effect of over 40% in size
# ATXN2 expr inh: Primary qHTS for Inhibitors of ATXN expression; AID 1745845, 2022; 360,000 compounds, 0.72% hits; Potency, µM (highest dose often 57 µM), inactives show at the highest dose activity change, negative = inhibition, most hits filed as inhibitors; HEK-293 ATXN2-luciferase reporter, luminescence, 24 h; note: % is set by controls: 0 for no effect and ±100 for the full control effect; nearly all actives have a fitted effect of over 55% in size
#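 ATXN2-luciferase reporter cells (luciferase flanked by upstream and downstream ATXN2 gene portions) were treated 24 h at 37 °C with compounds at up to 57 uM. SteadyGlo luminescence gave expression; GF-AFC fluorescence gave viability.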
# HT1080 IDH1KD tx: qHTS for induction of synthetic lethality in tumor cells producing 2HG: qHTS for the HT-1080-IDH1KD cell line; 360,000 compounds, 2% hits; HT-1080 IDH1 knockdown viability, ATP luminescence, 48 h; Potency, µM (titrated, usually from 46.1 µM), for the others: top-dose activity, negative = toxicity, actives largely listed as cytotoxic;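 note: 0% = DMSO wells and -100% = cell-free medium wells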
#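 % activity derives from luminescence (CellTiter-Glo), normalised to DMSO and no-cell wells. HT-1080-IDH1KD cells, 750/well, had 48 h compound exposure at 37 °C.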
# * = called active by the depositor; i = inactive; ? = inconclusive; nt = no result given. Calls come from the whole dose curve; as a rule, active = well fitted curve in the direction sought with a large enough effect; inconclusive = small, poorly fitted or top-dose-only effect, or another doubt; inactive = no such curve, though single readings can be large; an effect the other way counts as inactive or inconclusive. Potency is the fitted concentration of half-maximal effect.
SMILES,KB-3-1 tox,HT1080-NT tox,KB-V1 cytotox,S2 tox,ATXN2 expr inh,HT1080 IDH1KD tx
Clc1ccc(OCCN2CCCCC2)cc1Cl,i,-2.0%,i,i,1.1%,-0.5%
CN(C)c1ccc(C(=O)Nc2c(C(=O)NC(C)(C)C)oc3ccccc23)cc1,i,nt,i,?,-2.0%,nt
Cc1noc(C)c1C(=O)N1CCN(C(=O)c2sc3cc(Cl)ccc3c2Cl)CC1,i,-5.3%,23.1µM*,i,1.2%,-2.5%
COc1ccc(-c2ccc(NC(=O)c3ccco3)cc2)nn1,10.3µM*,18.4µM*,?,i,?,20.6µM*
CN(C)c1ccc(-c2n(C)c3ccccc3[n+]2C)cc1,2.91µM*,5.62µM*,i,i,6.3%,8.91µM*
COc1ccc(Nc2cc(C)nc(NCc3ccccc3)n2)cc1,?,18.4µM*,?,i,-38.2%,20.6µM*
COc1cc(OC)c(OC)cc1CN1CCc2nc(N3CCN(c4ccccc4F)CC3)ncc2C1,?,nt,?,i,-22.0%,nt
Cc1cccc(-n2c(SCc3ccc(C#N)cc3)nnc2-c2c[nH]c3ccccc23)c1,?,?,3.26µM*,?,?,?
CNC(=O)OCN1C(=O)C2CC=CCC2C1=O (centres undefined),i,15.8%,i,i,-3.6%,21.1%
O=C(CN1C(=O)c2ccccc2S1(=O)=O)c1ccc2c(c1)OCCO2,i,-4.3%,i,i,nt,-2.7%
COc1ccc(N2CCN(C(=O)CCn3cnc4onc(-c5ccc(F)cc5)c4c3=O)CC2)cc1,i,nt,i,i,-22.7%,nt
CC(C)(C)c1ccc(C2CC2C(=O)N/N=C\c2ccc[nH]2)cc1 (centres undefined),14.6µM*,2.59µM*,?,?,?,1.64µM*
Cc1cccc(NC(=O)c2sc3nc(-c4ccc(F)cc4)cn3c2C)n1,i,-4.4%,?,?,?,-2.5%
COc1cccc(-c2csc(N3CCN(C(=O)C4CCCCC4)CC3)n2)c1,?,1.9%,18.4µM*,i,-0.8%,-3.6%
Cc1ccc(NP(=O)(Nc2ccc(C)cc2)Nc2ccc(C)cc2)cc1,20.6µM*,-13.8%,?,i,-34.8%,-2.2%
Cn1nnnc1Sc1ncnc2scc(-c3cccc4ccccc34)c12,16.4µM*,nt,i,?,?,nt
Cc1ccc(S(=O)(=O)N2CCC(c3nc(-c4cccs4)nc4ccccc34)CC2)cc1,i,nt,i,nt,nt,nt
O=C(Nc1ccc(N2CCN(C(=O)c3ccco3)CC2)cc1)c1ccc(Br)cc1,i,3.5%,i,i,nt,-4.5%
CC(C)N(C(=O)c1ccc2nc(-c3ccccc3)c(-c3ccccc3)nc2c1)C(C)C,?,-17.8%,23.1µM*,i,-15.1%,-23.2%
O=C(C[N+]1(CC#Cc2ccccc2)CCCCC1)c1ccccc1,i,1.7%,i,i,0.9%,-7.0%
Cc1ccc(S(=O)(=O)c2c(N)n(Cc3ccco3)c3nc4ccccc4nc23)cc1C,?,?,23.1µM*,i,-7.2%,?
COc1ccc(-n2c(-c3ccc(C)cc3)cc3c2CC(C)(C)CC3=O)c(OC)c1,i,nt,i,?,-19.5%,nt
CN(C)c1ccc(/C=C/c2ccnc3ccc(Br)cc23)cc1,i,nt,i,nt,nt,nt
O=C(Nc1ccc(F)c(Cl)c1)c1cc(S(=O)(=O)NCc2ccc3c(c2)OCO3)ccc1F,i,nt,i,?,?,nt
O=[N+]([O-])c1ccc(CSc2nnc(Cc3ccccc3)n2-c2ccc(F)cc2)cc1,i,-20.3%,?,?,-22.2%,-25.2%
SMILES,KB-3-1 tox,HT1080-NT tox,KB-V1 cytotox,S2 tox,ATXN2 expr inh,HT1080 IDH1KD tx
Cc1ccc(C(=O)CSc2nnc(-c3ccco3)o2)o1,i,-10.3%,i,i,24.7%,0.3%
Cn1c(NCCN2CCCC2)nc2cc(-c3cccc(C(F)(F)F)c3)sc2c1=O,i,20.6µM*,i,?,?,?
CCN(CC)CCCNc1cc(C)nc2cc(-c3cccs3)nn12,i,-16.4%,i,?,-15.1%,-0.3%
O=C(Nc1cccc(-c2nc3ccccc3[nH]2)c1)c1cccc(NC(=O)c2ccco2)c1,?,?,i,31.6µM*,?,?
Cc1ccc2[nH]c3c(c2c1)CN(C(=O)CN1CCN(c2cccc(C)c2C)CC1)CC3,?,?,20.6µM*,i,?,18.4µM*
CCOc1ccc(NC(=O)CC2C(=O)N(c3ccc(F)cc3)C(=O)N2Cc2ccc(OC)c(OC)c2)cc1 (centres undefined),i,nt,i,i,2.2%,nt
Cn1c(CCCNC(=O)c2ccccc2)nc2ccccc21,i,7.2%,i,i,1.5%,15.0%
O=C(/C=C/c1ccccc1)Nc1ncn[nH]1,i,11.2µM*,i,?,?,7.94µM*
COc1ccc(-n2nc3c(c2NC(=O)CCl)CSC3)cc1,23.1µM*,20.6µM*,?,?,-28.4%,7.31µM*
Cc1ccc(CNc2ncnc3sc(C(=O)N4CCC[C@H]4C(N)=O)c(C)c23)o1,nt,nt,nt,i,nt,nt
COc1cc(C2=NOC(C(=O)NCc3ccc(F)cc3)C2)cc(OC)c1OC (centres undefined),1.46µM*,1.12µM*,1.46µM*,i,-0.8%,0.708µM*
Cc1nn(Cc2ccccc2)c(C)c1/C=N/NC(=O)CNc1cccc(C(F)(F)F)c1,?,-22.5%,i,nt,nt,-28.6%
CCOc1cc(Cn2c(-c3ccc(O)c(OCC)c3)nc3ccccc32)ccc1O,i,nt,i,i,-21.0%,nt
Nc1ncnc2c1cnn2-c1ccccc1,i,-2.2%,?,i,29.5%,5.3%
O=C(O)CCc1cccc2ccccc12,i,nt,i,nt,nt,nt
CC(=O)Oc1ccccc1Cn1c(C)c(C(=O)NCc2cccc([N+](=O)[O-])c2)sc1=O,i,-10.0%,18.4µM*,i,-14.9%,-13.2%
C=CCN=C1NN=C(c2cc(C)n(CCOC)c2C)CS1,i,8.7%,i,i,-22.8%,8.0%
COc1ccccc1NC(=O)C(=O)/C=C(\O)c1ccccc1,i,-5.6%,18.4µM*,i,19.5%,10.4%
COC(=O)c1ccc(C(=O)NC2CCCc3c2cnn3-c2ccccc2F)nc1 (centres undefined),?,?,4.11µM*,i,-19.3%,?

# Compound activity as filed in PubChem BioAssay.
